An excerpt weighted towards active compounds, which were near 3.2% of everything screened.
MEKK2 mut-MEK5: signal of MEK5 binding to mutant human MEKK2 PB1 domain | bead flow cytometry, Alexa488-MEK5 binding to MEKK2 mutant | percent response, % at 10 µM | 290,000 tested, 0.35% active | AID 1530; in the data active = percent response above about 24%, passing the limit was not always enough
MEKK3 PB1 HTS: raises or lowers MEK5 binding to the human MEKK3 PB1 domain; bead-based flow cytometry, Alexa488-MEK5 binding to MEKK3; actives lie on both sides; 0 = blocked by unlabeled MEK5, 100 = vehicle; binding response (% of control), % at 10 µM; 290,000 tested, 1.4% active; AID 1529;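 active = binding response more than 3 SD above or below the average of its plate-row segment, actives on both sides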;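 also: Alexa488 bead fluorescence after subtracting the streptavidin-only scavenger bead signal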
Target sequence (Q99759 whole entry, looked up, the tested form may be a part): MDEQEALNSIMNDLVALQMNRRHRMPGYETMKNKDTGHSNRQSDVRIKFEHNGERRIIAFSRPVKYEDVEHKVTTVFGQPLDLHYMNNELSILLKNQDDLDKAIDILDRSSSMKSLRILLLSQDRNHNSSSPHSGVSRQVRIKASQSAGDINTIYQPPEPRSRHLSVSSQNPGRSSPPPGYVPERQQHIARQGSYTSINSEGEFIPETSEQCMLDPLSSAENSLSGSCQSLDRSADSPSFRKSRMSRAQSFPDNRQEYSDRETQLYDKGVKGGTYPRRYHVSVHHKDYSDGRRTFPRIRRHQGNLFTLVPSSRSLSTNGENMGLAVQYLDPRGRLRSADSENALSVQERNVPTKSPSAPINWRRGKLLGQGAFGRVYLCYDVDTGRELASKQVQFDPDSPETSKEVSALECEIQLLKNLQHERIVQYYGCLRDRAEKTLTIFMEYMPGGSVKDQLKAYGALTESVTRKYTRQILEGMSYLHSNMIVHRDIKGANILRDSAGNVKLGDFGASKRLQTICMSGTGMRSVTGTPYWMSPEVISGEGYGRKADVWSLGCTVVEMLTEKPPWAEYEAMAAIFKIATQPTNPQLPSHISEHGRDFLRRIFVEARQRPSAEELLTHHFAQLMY
CendR NRP1 mod: alters CendR peptide binding to human NRP-1; O14786; FAM-RPARPAR peptide binding to NRP-1, fluorescence polarization; inhibition, % at 25 µM; 360,000 tested, 0.85% active;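 active = inhibition or corrected inhibition above about 18%, plus a signal ratio from 0.5 to 1.5, limit read from the data, passing the limit was not always enough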
MEKK2wt PB1 HTS: raises or lowers MEK5 binding to wildtype human MEKK2 PB1 domain | Q9Y2U5 | bead flow cytometry, Alexa488-MEK5 binding to MEKK2 WT; actives lie on both sides | binding response (% of control), % at 10 µM | 290,000 tested, 1.1% active | AID 1531; in the data active = binding response below about 67% or above about 130%
SKN-1 block: C. elegans SKN-1 inhibition | inhibition, % at 21.8 µM | 360,000 tested, 0.49% active | AID 624304 | C. elegans VP596 Pgst-4::GFP/RFP ratio, acrylamide-induced, 24 h;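 active = interference check ratio from 0.5 to 1.5 plus GFP to RFP signal ratio inhibition reaching or exceeding a fixed threshold, cut at about 30% in these data, passing the limit was not always enough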
MEKK2wt confirm: raises or lowers MEK5 binding to wildtype human MEKK2, retest. 5,900 tested, 2.4% active. binding response (% of control), % at 10 µM. bead flow cytometry, Alexa488-MEK5 binding to MEKK2 WT; actives lie on both sides. shares compounds with MEKK3 PB1 HTS. AID 1892; in the data active = binding response below about 16% or above about 210%; inactive = in between
MEKK2mut-MEK5: signal of MEK5 binding to mutant human MEKK2, retest; shares compounds with MEKK3 PB1 HTS; percent response, % at 10 µM; bead flow cytometry, Alexa488-MEK5 binding to MEKK2 mutant; 5,900 tested, 2% active; AID 1893; in the data active = percent response mostly above about 71%, no sharp cut-off; inactive = mostly below about 38%;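 also: higher means compound restores mutant binding toward wildtype level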
MEKK3-MEK5 inh: confirmation of inhibitors of MEK5 binding to human MEKK3 | shares compounds with MEKK3 PB1 HTS | bead flow cytometry, Alexa488-MEK5 binding to MEKK3; active compounds read low | binding response (% of control), % at 10 µM | 5,900 tested, 1.8% active | AID 1894;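 active = binding response below 72% of control, or above a set upper limit, though filed actives all read lower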;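 also: 100% = DMSO only wells and 0% = binding blocked by excess unlabeled MEK5; lower values mean stronger disruption of MEK5 binding to MEKK3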
The depositor's hits bear a star; nt = no result given; [ ] = remark or other dose.

SMILES	MEKK2 mut-MEK5	MEKK3 PB1 HTS	CendR NRP1 mod	MEKK2wt PB1 HTS	SKN-1 block	MEKK2wt confirm	MEKK2mut-MEK5	MEKK3-MEK5 inh
Nc1nnc(SCC(=O)NC23CC4CC(CC(C4)C2)C3)s1	-18.0	41.0*[inhibitor]	-11.8	39.0*[inhibitor]	-5.9	110.0	5.0	103.0
COc1ccc(C(=O)SC2=NCCS2)cc1	-2.0	-2.0*[inhibitor]	16.1	-11.0*[inhibitor]	5.6	113.0	2.0	108.0
CCOC(=O)c1[nH]c(C)c(C(=O)/C=C/c2ccc(C(=O)O)cc2)c1C	7.0	105.0	-7.6	105.0	2.8	nt	nt	nt
Cc1ccccc1N(CC(=O)NCc1ccc2c(c1)OCO2)C(=O)CCC(=O)Nc1ccccn1	-11.0	76.0*[inhibitor]	-3.9	86.0	-25.6	100.0	-6.0	101.0
O=C(c1nn(-c2ccccc2)c(=O)c2ccccc12)N1CCN(c2ncccn2)CC1	-5.0	103.0	5.5	94.0	-8.4	nt	nt	nt
CC(C)N1CCc2c(sc(NC(=O)c3ccc(C(=O)c4ccccc4)cc3)c2C(N)=O)C1	4.0	92.0	-38.0	117.0	-0.9	nt	nt	nt
COc1cc(C(CCN2CCOCC2)c2c(OC)cc(OC)c3c2OC(=O)CC3c2ccc(N(C)C)cc2)cc(OC)c1OC (stereo not drawn)	4.0	99.0	14.0	102.0	6.5	nt	nt	nt
Cc1c(C(=O)NCc2ccc3c(c2)OCCO3)sc(=O)n1Cc1ccc(C(=O)N(C)C)cc1	nt	nt	8.6	nt	6.0	nt	nt	nt
O=C(NCCCOc1ccc([N+](=O)[O-])cc1Cl)OCc1ccccc1	nt	nt	3.2	nt	14.2	nt	nt	nt
CCCCNC(=O)C[C@@H]1C[C@@]2(C(=O)OC)CCCCC=C2N(Cc2ccc(Cl)cc2Cl)C1=O	nt	nt	-5.2	nt	4.7	nt	nt	nt
CCOC(=O)CNC(=O)CSc1nc(C(C)C)nc2c1cnn2-c1ccccc1	nt	nt	-4.4	nt	-5.1	nt	nt	nt
O=C(CN1C(=O)NC(Cc2ccccc2)C1=O)Nc1ccc(OC(F)(F)F)cc1 (stereo not drawn)	nt	nt	33.6*	nt	-10.7	nt	nt	nt
N/C(=N\OC(=O)C(c1ccccc1)c1ccccc1)c1ccccn1	1.0	2.0*[inhibitor]	3.3	2.0*[inhibitor]	-9.6	97.0	-7.0	99.0
CC(C)OP(=O)(c1ccccc1)c1ccccc1	0.0	153.0*	9.2	109.0	0.1	115.0	8.0	105.0
O=C(C[n+]1cc(-c2ccc(Cl)cc2)n2c1CCC2)Nc1nc(-c2ccccc2)cs1	28.0	99.0	-12.9	146.0*	-0.2	163.0	37.0	94.0
COc1ccc(CNC(=O)COc2ccc(S(=O)(=O)N3CCOCC3)cc2C)cc1	0.0	98.0	-0.1	99.0	14.3	nt	nt	nt
CCNS(=O)(=O)c1ccc(CCC(=O)Nc2ccc3c(c2)OCCO3)cc1	0.0	105.0	-1.3	102.0	-1.4	nt	nt	nt
Nc1nc(SCc2ccccc2)sc1C(=O)N1CCCCC1	nt	nt	5.3	nt	-2.9	nt	nt	nt
CSc1nc(-c2ccccc2)nn1C(=O)c1ccco1	-1.0	1.0*[inhibitor]	2.8	1.0*[inhibitor]	-5.7	97.0	-8.0	98.0
CCN(CC)CCNc1nc2cc(OC)c(OC)cc2c2nc(-c3ccccc3)nn12	10.0	108.0	0.4	143.0*	3.1	111.0	3.0	95.0
CCNc1nc(CN2CCOCC2)nc2sc3c(c12)CCC3	5.0	102.0	-0.1	102.0	3.9	nt	nt	nt
COc1ccccc1CNC(=O)c1cc(-c2ccccc2C)n(CC2CC(c3cccc([N+](=O)[O-])c3)=NO2)n1 (stereo not drawn)	nt	nt	-2.5	nt	0.4	nt	nt	nt
COc1ccc(NC(=O)N/C=C/c2ccco2)cc1	-4.0	106.0	-26.6	95.0	-11.7	nt	nt	nt
O=C1NC(=O)C2(CCCCC2C2CCCCC2)N1 (stereo not drawn)	nt	nt	3.0	nt	15.7	nt	nt	nt
CCCOc1ccc(-c2nc(C#N)c(N3CCN(C)CC3)o2)cc1	2.0	104.0	34.1*	109.0	-0.6	nt	nt	nt
SMILES	MEKK2 mut-MEK5	MEKK3 PB1 HTS	CendR NRP1 mod	MEKK2wt PB1 HTS	SKN-1 block	MEKK2wt confirm	MEKK2mut-MEK5	MEKK3-MEK5 inh
CCc1cc2ccc(OC)cc2nc1SCC(=O)NNC(C)=O	6.0	135.0*	7.8	124.0	11.2	99.0	-1.0	103.0
CCc1cccc2sc(N3CCN(C(=O)c4ccc([N+](=O)[O-])o4)CC3)nc12	nt	nt	2.9	nt	6.9	nt	nt	nt
COC(=O)CCC(=O)OC1(C)C(=O)C2=CN(C3CCCC3)C(c3ccc(OC)cc3)=CC2=C(Br)C1=O (stereo not drawn)	-23.0	47.0*[inhibitor]	3.7	-8.0*[inhibitor]	13.0	88.0	0.0	88.0
N#Cc1ccc2[nH]c(CO)c(-c3ccccc3)c2c1	-21.0	0.0*[inhibitor]	2.4	-13.0*[inhibitor]	0.5	106.0	-2.0	106.0
Cc1ccc2c(c1)c1c(n2CC(O)CNC2CCCCC2)CCCC1 (stereo not drawn)	21.0	108.0	3.3	154.0*	1.6	133.0	17.0	99.0
O=C(COc1ccc(C(=O)Nc2ccc(Cl)cc2)cc1)NCc1ccccc1	1.0	155.0*	0.1	109.0	15.1	98.0	3.0	102.0
COc1ccc(CN(C)CC(=O)Nc2ccccc2C(=O)NC2CC2)cc1	nt	nt	-12.4	nt	9.9	nt	nt	nt
Cc1noc(NC(=O)c2cccc(Cl)c2Cl)c1C#N	-2.0	73.0*[inhibitor]	8.4	85.0	-1.1	100.0	1.0	101.0
Cc1cc(OC(=O)c2c(F)cc(F)cc2F)nc(C)n1	5.0	149.0*	-2.5	123.0	-1.5	93.0	-3.0	93.0
O=C(Cn1cnc2cc([N+](=O)[O-])ccc2c1=O)Nc1cccc2ccccc12	2.0	96.0	-1.8	93.0	-7.1	nt	nt	nt
CC(C)C(=O)NC(=S)/C=C1/N(C)c2ccccc2C1(C)C	-10.0	98.0	-152.2	87.0	59.9	nt	nt	nt
CCCCCN=C(N)N/N=C/c1c[nH]c2ccc(OC)cc12	40.0*	117.0	1.4	263.0*	21.1	181.0	46.0	110.0
OC(c1cccnc1)c1nc(-c2cccc(F)c2)cs1 (stereo not drawn)	nt	nt	8.4	nt	9.3	nt	nt	nt
CC(C)OP(=O)(OC(C)C)C(O)c1ccc2c(c1)OCO2 (stereo not drawn)	-1.0	99.0	12.2	106.0	-5.3	nt	nt	nt
Cc1cc2cc(CNC(=O)c3cc4ccccc4o3)ccc2n1C	-9.0	45.0*[inhibitor]	nt	nt	nt	57.0	-19.0	75.0

Source: PubChem
